Most compounds without a hit are left out; they make up all but 3.1% or so of the library.
S1P3 antagonist: blocks the human S1P3 receptor; 170,000 tested, 0.27% active; inhibition, % at 4.98 µM; Q99500; CHO S1P3 NFAT-BLA reporter, FRET fluorescence, antagonist mode;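 active = inhibition above the plate cutoff, the mean inhibition of test wells on that plate plus 3 SD, cut at about 28% in these data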;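 note: cells challenged with S1P at its EC80 of 0.8 µM; blue over green emission ratio from cleaved BLA substrate after 4 h stimulation; 0% = S1P-stimulated wells and 100% = unstimulated DMSO-only wells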
Target sequence (Q99500 whole entry, looked up): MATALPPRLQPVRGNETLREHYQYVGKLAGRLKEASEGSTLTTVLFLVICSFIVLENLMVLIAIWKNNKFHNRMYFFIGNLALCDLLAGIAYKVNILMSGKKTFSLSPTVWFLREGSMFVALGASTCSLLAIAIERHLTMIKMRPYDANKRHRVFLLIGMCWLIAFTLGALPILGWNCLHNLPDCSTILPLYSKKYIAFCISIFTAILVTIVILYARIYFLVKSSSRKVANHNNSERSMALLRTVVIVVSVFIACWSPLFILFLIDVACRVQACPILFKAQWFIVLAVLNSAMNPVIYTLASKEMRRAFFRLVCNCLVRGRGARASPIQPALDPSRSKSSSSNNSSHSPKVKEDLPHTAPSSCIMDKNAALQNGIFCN
EP2 modulator: modulators of human EP2 prostaglandin E2 receptor; P43116; EP2-expressing cells, cAMP HTRF FRET, PGE2 co-stimulation; induction, % at 25 µM; 260,000 tested, 0.83% active;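 active = compounds whose cAMP rise, as percent of the full-agonist control response, exceeds 60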;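 note: rat C6 glioma line stably carrying human EP2 under a CMV promoter; the protocol text gives 20 µM as final concentration; 100% = response of wells given 1 µM PGE2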
EP2 antag: inhibitors of human EP2 prostaglandin E2 receptor; 260,000 tested, 0.52% active; C6 glioma cells expressing human EP2, cAMP TR-FRET; cells stimulated with saturating PGE2; inhibition, % at 25 µM; P43116;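 active = percent inhibition above 40 after rounding to a whole number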;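 note: rat C6 glioma host cells with rolipram phosphodiesterase inhibitor present; the protocol text gives 20 µM as final concentration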
KCC2 mod: modulates chloride dependent transport by human KCC2; Q9H2X9; KCC2 cells, thallium flux FluoZin-2 fluorescence; AID 1456; 190,000 tested, 2.2% active; B-score of Tl+ flux slope (higher = more flux/activation; lower = inhibition) at 10 µM;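 active = thallium flux slope and its plate-corrected score both differing from the plate sample mean at a set confidence after two filtering rounds, in either direction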;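 note: slope of fluorescence scaled to starting intensity during 10 to 20 s after thallium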
EP2 cAMP induct: human EP2 receptor cAMP induction, negative in counter-screens | AID 1080 | 1,300 tested, 47% active | shares compounds with EP2 modulator | calls only at 20 µM (by protocol) | C6 glioma EP2 cells, cAMP HTRF induction; plus low (about EC15) PGE2 agonist;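 active = cAMP induction above 50% in the main assay while under 30% in all four parallel counter assays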;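 note: rat C6 glioma cells stably expressing human EP2 receptor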
* hit, by the source's call; i = inactive; · = no result shown; + = active, no number; ! = not confirmed by another sample.

SMILES	S1P3 antagonist	EP2 modulator	EP2 antag	KCC2 mod	EP2 cAMP induct
CCOC(=O)Cc1nnc(NC(=O)CSc2nnc3c4ccccc4n(C(C)C)c3n2)s1	-4	16	10	-0.4	·
Cc1ccc(OCc2nnc(SCC(=O)c3ccccc3)n2-c2ccccc2)cc1	·	32	1	1	·
CCOC(=O)c1c(NC(=O)c2ccc(-n3cnnn3)cc2)sc2c1CCCC2	-4	58	7	1	+
Cc1ccc(Cl)cc1NC(=O)C1CCN(c2ncccn2)CC1	·	-31	4	·	·
CC(CC(=O)Nc1ccc(S(=O)(=O)N2CCCCC2)cc1)c1ccccc1 (configuration not stated)	·	-96	22	·	·
CC1(C)CN=C(N(C(=O)Nc2ccccc2)c2ccccc2F)S1	-6	43	5	-2	·
Cc1ccsc1-c1n[nH]c(=S)n1C1CCCCC1	-8	63*	6	5.9	i
O=C(COc1ccc(Br)cc1)Nc1ccc(-c2nnc(-c3ccco3)o2)cc1	44	75*	0	·	i
c1ccc(-c2n[nH]nc2-c2ccccc2)cc1	-7	66*	4	·	+
Cc1cccc(-n2c(CCc3ccccc3)nnc2SCC(=O)c2ccccc2)c1	4	64*	8	-1.5	i
CC1(C)CC(N(Cc2ccccc2F)CC2CCOC2)CC(C)(C)N1 (configuration not stated)	·	-17	8	·	·
Cc1cc2cc(CN(Cc3nnnn3C3CCCCC3)CC3CCCO3)c(=O)[nH]c2cc1C (configuration not stated)	-44	65*!	7	-1.3	i
CN(Cc1cccs1)c1nc(-c2cccnc2)nc2ccccc12	7	74*	4	-3	+
COC(=O)c1cc2nc(-c3ccccc3)cc(C)n2n1	-21	4	11	1.1	·
Cc1cc2nc(CCN(C(=S)NCC3CCCO3)C3CCCC3)[nH]c2cc1C (configuration not stated)	4	-32	10	-3.7	·
CCCSc1ncnc2sc(C)c(C)c12	-3	53	5	1.3	i
CC1CCCCN1C(=O)/C(=C\c1ccccc1)c1ccccc1 (configuration not stated)	·	69*	-1	-0.56	i
OCCCNc1nc(-c2ccc(Cl)cc2)nnc1-c1ccc(Br)cc1	-11	77*	13	-0.9	+
Cc1scc(-c2n[nH]c(=S)n2Cc2ccccc2)c1C	-14	51	2	5.7	i
CCc1ccc2nc(-c3cccc(C)c3)nc(SCC(=O)NCC3CCCO3)c2c1 (configuration not stated)	·	86*	11	0.28	i
CCOc1ccc(OCC)c(NC(=O)CN2CCN(c3ccc(C)cc3C)CC2)c1	·	79*	·	0.47	+
Cc1ccc(S(=O)(=O)c2ccc(Oc3cccc(C)c3)cc2)cc1	·	78*	8	·	i
[N-]=[N+]=Nc1ccc(C(=O)CSC[C@H](NC(=O)CC[C@H](N)C(=O)O)C(=O)NCC(=O)O)cc1	·	82*	10	·	+
CCOC(=O)c1c(NC(=O)CSc2nnc(N)s2)sc(C)c1-c1ccc(C)cc1	0	65*	7	0.31	+
c1ccc(Nc2nc(N3CCNCC3)nc(N3CCOCC3)n2)cc1	·	67*	4	0.2	i
SMILES	S1P3 antagonist	EP2 modulator	EP2 antag	KCC2 mod	EP2 cAMP induct
S=c1[nH]nc(Nc2ccc(Cl)cc2)s1	8	20	19	1	·
COc1ccc(C(=O)NC(=S)NCc2cccnc2)cc1Br	-11	-62	11	1	·
CCOC(=O)CNC(=O)c1cc(-c2ccc3c(c2)OCCO3)oc1C	·	-30	14	·	·
CC(=O)N1Cc2ccccc2C(C)CC12CCCC2 (configuration not stated)	-2	24	14	-3	·
CC(=O)Oc1ccc(C(=O)N2CCOCC2)cc1	·	-7	8	·	·
CC(=O)N1c2ccccc2C(C)(c2ccccc2)CC1(C)C (configuration not stated)	·	78*	8	-0.63	+
CC(Sc1nc2ccccc2n1C)C(=O)NC(c1ccccc1)c1ccccc1 (configuration not stated)	·	72*	4	0.16	+
COC(=O)c1cc2ccsc2n1Cc1ccccc1F	5	71*	11	0.074	+
C=CCNC(=S)Nc1ccc(OC)c(S(=O)(=O)N2CCOCC2)c1	-14	-4	8	0.056	·
CC(=O)c1nnn(-c2ccc(F)cc2)c1Nc1cccnc1	·	-26	7	·	·
O=C(c1c(F)cccc1F)N1CCC(Cn2nc(-c3ccccc3)ccc2=O)CC1	·	2	·	·	·
COc1cc2ccccc2cc1C(=O)NC(=S)Nc1cccc(C(=O)O)c1	-26	95*	3	-2.9	+
Cc1cccc(N2C(=O)CS/C2=N\NC(=O)c2cccnc2)c1C	-11	14	11	1.1	·
Cc1ccc(C)c(S(=O)(=O)NC(Cc2c[nH]c3ccccc23)C(=O)O)c1 (configuration not stated)	-12	14	10	0.057	·
O=S(=O)(c1ccccc1)N(Cc1nc(-c2ccccc2)no1)C1CCCCC1	21	83*	15	·	+
COc1ccc(C2=Nn3c(nnc3-c3ccccc3)SC2)cc1OC	·	70*	2	0.46	i
COc1ccc(Cc2n[nH]c(=S)n2Cc2ccccc2)cc1Cl	6	53	2	-0.83	i
O=C(OCc1ccccc1Cl)c1ccccc1C(=O)c1ccccc1	·	82*	4	·	+
Cc1ccc2cccc(NC(=O)c3ccc(Br)o3)c2n1	-21	87*	10	·	+
CCC(O)CNc1nc(-n2nc(C)cc2C)nc2sc3c(c12)CCCC3 (configuration not stated)	-3	·	·	·	·
Cc1cccc(C(=O)NNC(=O)c2ccccc2)c1	-19	-14	5	-1.1	·
CCC(C)(C)NC(=O)CN(C(=O)CCC(=O)Nc1nccs1)c1ccc(F)cc1	·	-4	16	·	·
O=C1Nc2ccccc2S/C1=C\C(=O)N1CCCC1	6	-26	16	1.1	·
O=C(Nc1ccccc1-c1nc2ccccc2s1)c1ccc(Br)o1	·	78*	13	0.19	+
Cc1ccc(/C=N/n2c(-c3ccncc3)n[nH]c2=S)s1	19	11	5	0.78	·
SMILES	S1P3 antagonist	EP2 modulator	EP2 antag	KCC2 mod	EP2 cAMP induct
O=C(CCc1nc2ccccc2s1)OCc1ccccc1	-7	2	7	-0.051	·
CCC1(C)Cc2ccccc2-c2nc3n(c(=O)c21)CCS3 (configuration not stated)	-8	79*	12	-0.42	+
Cc1ccc(NC(=O)Cn2nnc(-c3cccnc3)n2)cc1C	·	-30	10	·	·
CN(C)c1ncc(S(=O)(=O)c2ccccc2)c(-c2ccccc2Cl)n1	·	66*	5	-0.33	+
CC1CCCCN1CCn1c(=S)[nH]c2ncccc2c1=O (configuration not stated)	-22	22	1	·	·
O=C(C(=O)N1CCCc2ccccc21)N1CCCc2ccccc21	-27	5	7	-0.039	·
COc1ccc(S(=O)(=O)N2CCC(C(=O)NCc3ccccc3)CC2)cc1	·	-50	18	·	·
C=CCOc1c(Br)cc(/C=N/n2c(CC)n[nH]c2=S)cc1Br	5	75*	4	1.6	+
